Results as given in PubChem BioAssay (NCI).
“And” between values parts separate entries of the source, which are not always exact repeats. Equal entries are not always repeated. This is part of a sample that, as a whole, favours compounds with a hit. Of some 83,000 tested, about 20% had one in any assay.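 Note: values are percent growth. 100 is the growth of untreated cells, values between 100 and 0 indicate rising inhibition; between -100 and 0 indicates cell death.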 Unmarked numbers belong to inactive results. The source made the active and inactive calls.

Test system: A498 renal
Test: NCI-60 one-dose screen, 48 h (100 = growth as untreated, 0 = no growth, -100 = all killed)
Conditions: 10 µM
Method: Growth inhibition of the A498 human tumor cell line is measured as a screen for anti-cancer activity. Cells are grown in 96 well plates and exposed to the test compound for 48 hours. Compounds are tested at a single concentration, which is 10^-5 M for most compounds. The reported endpoint is percent growth (GI% or GIPRCNT), where numbers from 0 - 100% represent growth inhibition, and numbers from -100% - 0 represent cell death. For example, a value of 40 represents 60% growth inhibition. A value of 0 means no net growth occurred over the course of the experiment. A value of -40 indicates 40% of cells at the beginning of the experiment died by the end of the experiment. A value of -100 means all cells are dead at the end of the experiment.
NCI-60 Human Tumor Cell Lines Screen was performed using the standard one-dose NCI protocol, which is described in more detail at https://dtp.cancer.gov/discovery_development/nci-60/default.htm.
Compounds with GIPRCNT values below 10 were considered active. Activity score was based on GIPRCNT using the following formula: […]
Score is 0 for GIPRCNT values of 100 or above, 50 for GIPRCNT values of 0, and 100 for GIPRCNT values of -100.

Structure (SMILES) | growth [%]
CS/C(=C\c1ccc(C(=O)c2ccc(C)cc2)n1C)S(C)=O (stereo not given) | 108

Same assay, conditions: 10 µM unless noted

Structure (SMILES) | growth
O=C(c1ccc(Cl)cc1)C1C(c2ccccc2)C1[N+](=O)[O-] (stereo not given) | 86.3%
O=C1Cc2ccccc2C(=O)N1 | 103%
COc1ccc(/C=N/Nc2nc3ccccc3s2)cc1 | 115%
Clc1ccc2c(c1)N(C1CCCN(Cc3ccccc3)C1)c1ccccc1S2 (stereo not given) | 70.6%
CCOC(=O)C1=C(C)NC(C)=C(C(=O)OCC)C1 | 112%
O=C(N=C1C(=O)C2(CCCCC2)C2(N=C(c3ccccc3)OC2=O)C12CCCCC2)c1ccccc1 (stereo not given) | 98.2%
CC(=O)c1cccc(OC(=O)c2ccccc2)c1 | 107%
C#CCOC(=O)C(N)CS (stereo not given) | 128%
O=[N+]([O-])c1ccc(N/N=C/C2CCCCCC2)c([N+](=O)[O-])c1 | 62.7%
c1ccc2c[n+](Cc3ccc4ccccc4n3)ccc2c1 | 79.4%
C(=N\OCCc1ccccc1)/c1ccccn1 | 96.3% and 85.7%
CC(=O)C[n+]1ccccc1Sc1ccc(Cl)cc1 | 76.4%
CC1=CC(=O)C=CC1=Nc1ccc(N(C)C)cc1 | 92.7% and 121%
O=C(c1ccncc1)c1c(Cc2ccccc2)ccc2ccccc12 | 104%
CC1(CO)CCCC1NCCNC1CCCC1(C)CO (stereo not given) | 102% and 111%
OCc1cccc(F)c1 | 111%
CCCC(=O)OCC(COC(=O)CCC)OC(=O)CCC | 104%
CC1(C)CC(=O)NC1=O | 81.5%
COC(=O)C(Cc1cn(C(C)=O)c2ccccc12)P(=O)(OC)OC (stereo not given) | 115%

Structure (SMILES) | growth
COc1ccc(COC=O)cc1 | 105%
S=c1ccc2ccccc2[nH]1 | 110%
O=C(O)C1CSCN1 (stereo not given) | 113% and 103%
N#Cc1c(N)nc2c(c(-c3ccc(Cl)cc3)nn2-c2ccccc2)c1C#N | 113% [100 µM]
Nc1ccc2ccc(NS(=O)(=O)N3CCCCC3)cc2c1 | 29.3%
Cn1c(-c2ccccc2)cc(=O)cc1-c1ccccc1 | 106%
N#CC(=S)Nc1ccc(Cl)c(Cl)c1 | -12% (active)
CC(=O)Nc1ccc2oc(=O)ccc2c1 | 89.9%
CCN(C)c1ccccc1 | 99.6%
COC(=O)c1cc(C(=O)OC)cc([N+](=O)[O-])c1 | 93.8%
CC1(C)OC(=O)C(=Cc2ccc(C#N)cc2)C(=O)O1 | 104% and 94.8%
Nc1ccc(O)c(C(=O)O)c1 | 108% and 88%
C/C(=C\c1ccccc1)C(O)C(=O)c1nc2ccc([N+](=O)[O-])cc2[nH]c1=O (stereo not given) | 110%
CCOC(=O)c1ccc(N2C(=O)C(Cl)(c3ccccc3)C2c2ccco2)cc1 (stereo not given) | 88.8%
COC(=O)c1nc(=S)[nH]c(C(=O)OC)c1C(=O)c1ccc(OC)cc1 | 116%
Cc1cnc(N)s1 | 103%
CCN(CC)CCO/N=C1\CC(c2ccc(OC)c(OC)c2)Oc2ccccc21 (stereo not given) | 112%
CC(C)(C(=O)c1cccnc1)c1cccnc1 | 73.3% and 130%
COC(=O)c1nc(N)nc(C(=O)OC)c1C(=O)c1cccc2ccccc12 | 105%

Same assay, conditions: 100 µM

Structure (SMILES) | growth [%]
CS/C(=C\c1ccc(C(=O)c2ccc(C)cc2)n1C)S(C)=O (stereo not given) | 109
